Source: PubChem BioAssay (NCATS)
Results filed as inconclusive are left out. Active and inactive are the calls of the source. Calls follow the shape of the dose curve; as a rule, active = well fitted curve in the direction sought with a large enough effect; inconclusive = small, poorly fitted or top-dose-only effect, or another doubt; inactive = no such curve, though single readings can be large; an effect the other way counts as inactive or inconclusive.

Assays:
[1] = Cellular Toxicity (caspase-3) NIH 3T3 (AID 666);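 also: caspase signal read after 16 h compound exposure; 0% = DMSO basal and 100% = 100 µM tamoxifen stimulation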
In short: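 Concentration-response qHTS in NIH 3T3 mouse fibroblasts scores caspase-3/7 activation as rising luminescence after 16 hr compound exposure. Signals are scaled between DMSO-only and 100 uM tamoxifen.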

[2] = Cellular Toxicity (caspase-3) Renal Proximal Tubule (AID 667); conditions: renal proximal tubule cells; at 91.7 µM (top of the series), primary cells freshly taken from rat, solvent-only wells 0%, staurosporine 100% unless noted;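 also: cells exposed to compound for 16 hours at 37 °C before detection; 0% = DMSO basal and 100% = 10 µM staurosporine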
In short: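 Freshly isolated primary rat kidney proximal tubule cells, 1000/well, treated 16 hr at 37 °C, then Caspase-Glo 3/7 luminescence after 1 hr. Normalized to DMSO and 10 uM staurosporine; AC50 from Hill fit.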

[3] = target: Cytochrome P450 3A4 (Homo sapiens) (UniProt P08684); assay: qHTS Assay for Inhibitors and Substrates of Cytochrome P450 3A4 (AID 884); also: % is scaled to controls: 0 for no effect and ±100 for the full control effect; nearly all actives have a fitted effect of over 50% in size
Chain of Cytochrome P450 3A4 (Homo sapiens) (P08684 whole entry, looked up): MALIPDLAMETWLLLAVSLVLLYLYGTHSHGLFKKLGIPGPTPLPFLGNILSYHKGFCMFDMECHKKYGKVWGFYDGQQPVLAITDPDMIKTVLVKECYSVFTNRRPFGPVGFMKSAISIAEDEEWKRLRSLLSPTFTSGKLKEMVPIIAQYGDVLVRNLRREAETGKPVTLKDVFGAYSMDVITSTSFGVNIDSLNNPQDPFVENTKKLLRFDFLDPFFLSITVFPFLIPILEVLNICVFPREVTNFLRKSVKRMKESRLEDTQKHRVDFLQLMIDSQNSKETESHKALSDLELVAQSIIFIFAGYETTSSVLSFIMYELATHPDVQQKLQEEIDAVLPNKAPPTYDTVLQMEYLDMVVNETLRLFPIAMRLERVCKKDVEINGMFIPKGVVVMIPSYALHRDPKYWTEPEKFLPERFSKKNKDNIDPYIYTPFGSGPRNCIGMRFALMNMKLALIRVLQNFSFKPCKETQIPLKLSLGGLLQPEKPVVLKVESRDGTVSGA
In short: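 20 nM human CYP3A4 with 25 uM Luciferin-PPXE (at KM) in 200 mM KPO4, preincubated 10 min with compound; NADPH regeneration started a 60 min RT reaction. Luciferin detected by luminescence, normalized to 57 uM ketoconazole as full inhibition.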

[4] = Cell Viability - LYMP2-001 (AID 921);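 also: 0% = DMSO only and full inhibition = tetraoctylammonium bromide control wells; nearly all actives have a fitted effect of over 70% in size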
In short: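 Human lymphoblastoid LYMP2-001 cells, 2500 per well, in complete medium, treated 24 h at 37 C. Viability from cellular ATP by CellTiter-Glo luminescence; AC50 from Hill-equation fits of qHTS concentration-response.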

[5] = MultiTox-Fluor Cytotoxicity Assay - LYMP1-001 - Dead Cells (AID 946);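 also: cells exposed to compound for 16 h; 0% = DMSO and 100% = tetraoctylammonium bromide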
In short: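 AC50 from Hill fit of concentration-response; data normalized to DMSO (basal) and 15 uM tetraoctylammonium bromide (100%). LYMP1-001 lymphoblastoid cells, 2500/well, 16 hr compound at 37 C; dead-cell protease fluorescence, Ex/Em 485/520.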

[6] = MultiTox-Fluor Cytotoxicity Assay - LYMP1-001 - Live Cells (AID 947);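 also: 0% = DMSO only and full inhibition = tetraoctylammonium bromide control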
[7] = Cell Viability - LYMP1-002 - Assay at 16 hr (AID 948);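 also: 0% = DMSO alone and full effect = 92 µM tetraoctylammonium bromide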
In short: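 LYMP1-002 human lymphoblastoid cells, 2500/well, were treated with compounds for 16 hr at 37 C in complete medium. Viability was read as intracellular ATP by CellTiter-Glo luminescence, and AC50 was derived from a Hill fit to concentration-response data.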

[8] = MultiTox-Fluor Cytotoxicity Assay - LYMP1-002 - Live Cells (AID 955);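 also: cells exposed to compound for 16 hours; % is scaled to controls: 0 for no effect and ±100 for the full control effect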
In short: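 Cytotoxicity in the human lymphoblastoid line LYMP1-002 is measured as loss of live-cell protease activity after 16 h treatment in complete culture medium. AC50 is derived from Hill-equation fits of qHTS concentration-response data.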

[9] = MultiTox-Fluor Cytotoxicity Assay - LYMP1-002 - Dead Cells (AID 960);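 also: cells exposed to compound for 16 h at 37 °C; 0% = DMSO and 100% = tetraoctylammonium bromide; nearly all actives have a fitted effect of over 60% in size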
In short: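 Acute cytotoxicity in a human lymphoblastoid line is scored as rising dead-cell protease signal after 16 hr exposure at 37 C, measured fluorometrically (485/520).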

[10] = MultiTox-Fluor Cytotoxicity Assay - LYMP1-003 - Dead Cells (AID 961);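 also: cells exposed to compound for 16 h at 37 °C; 0% = DMSO and 100% = tetraoctylammonium bromide; nearly all actives have a fitted effect of over 70% in size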
In short: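 Human lymphoblastoid LYMP1-003 cells (2500/well) were treated with compounds for 16 hr at 37 C in complete medium. Dead-cell protease release was read by bis-AAF-R110 fluorescence (Ex/Em 485/520). AC50 came from Hill fits, normalized to DMSO and 15 uM tetraoctylammonium bromide.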

[11] = MultiTox-Fluor Cytotoxicity Assay - LYMP1-003 - Live Cells (AID 962);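 also: cells exposed to compound for 16 hours at 37 °C; 0% = DMSO only and full loss = 92 µM tetraoctylammonium bromide; cytotoxic hits lower the live-cell protease signal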
In short: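 Cells plated at 2500 per well and incubated 5 hr; compounds added and incubated 16 hr at 37 C; MultiTox-Fluor reagent added for 60 min at room temperature; fluorescence of liberated AFC measured at 405/510 nm.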

[12] = Cell Viability - LYMP1-003 - Assay at 24 hr (AID 963);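 also: plate controls were DMSO only for no effect and tetraoctylammonium bromide positive control for full effect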
In short: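 Acute toxicity in LYMP1-003 lymphoblastoid cells: 24 hr compound treatment at 37 C, ATP measured with CellTiter-Glo after 30 min at room temperature. AC50 derived by fitting the Hill equation to qHTS titrations.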

[13] = Cell Viability - LYMP1-003 - Assay at 40 hr (AID 964); also: % is scaled to controls: 0 for no effect and ±100 for the full control effect; nearly all actives have a fitted effect of over 60% in size
In short: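 This qHTS cytotoxicity screen treats human lymphoblastoid cells (LYMP1-003) with compounds for 40 hr and quantifies cellular ATP via luciferase luminescence.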

[14] = Cell Viability - LYMP2-003 (AID 965);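 also: cells exposed to compounds for 24 h before reading; 0% = DMSO only and full effect = 92 µM tetraoctylammonium bromide; nearly all actives have a fitted effect of over 50% in size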
In short: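 Human lymphoblastoid LYMP2-003 cells, 2500/well, exposed to compounds for 24 h at 37 C in complete medium. Viability read as intracellular ATP by CellTiter-Glo luminescence; AC50 from Hill-equation fits of qHTS concentration-response data.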

[15] = Cell Viability - LYMP2-004 (AID 966);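 also: plate controls were DMSO only for no effect and tetraoctylammonium bromide control for full effect; nearly all actives have a fitted effect of over 65% in size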
In short: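 Acute toxicity is scored as a concentration-dependent drop in intracellular ATP, quantified by luciferase luminescence, in human lymphoblastoid cells exposed to compound for 24 hr. AC50 derives from Hill-equation modelling.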

[16] = Cell Viability - LYMP2-005 (AID 967);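 also: plate controls were DMSO only for no effect and 92 µM tetraoctylammonium bromide control for full effect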
In short: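 Human lymphoblastoid LYMP2-005 cells, 2,500 per well in complete medium, rested 5 h at 37C then compound-treated 24 h at 37C. Intracellular ATP read by CellTiter-Glo luminescence after 30 min at room temperature; AC50 from Hill-equation fits of concentration-response data.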

[17] = Cell Viability - LYMP2-011 (AID 969);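 also: 0% = DMSO only and full inhibition = 92 µM tetraoctylammonium bromide; nearly all actives have a fitted effect of over 60% in size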
In short: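 Acute toxicity is scored as a concentration-dependent drop in intracellular ATP of a human lymphoblastoid line after 24 hr treatment. Values are AC50s modeled with the Hill equation.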

[18] = Cell Viability - LYMP2-013 (AID 970);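 also: 0% = DMSO only and full inhibition = tetraoctylammonium bromide control; nearly all actives have a fitted effect of over 55% in size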
In short: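 Acute toxicity was measured in human lymphoblastoid cells (2500/well) exposed to compound titrations for 24 hr, with ATP luminescence (CellTiter-Glo) as read-out and AC50 fitted by Hill equation.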

[19] = Cell Viability - LYMP2-015 (AID 971);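 also: 0% = DMSO only and full effect = 92 µM tetraoctylammonium bromide; nearly all actives have a fitted effect of over 55% in size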
In short: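 Acute toxicity was scored as a concentration-dependent drop in intracellular ATP in lymphoblastoid cells after 24 hr compound exposure in complete medium. Detection used CellTiter-Glo luciferase luminescence.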

[20] = Cell Viability - LYMP2-017 (AID 972); also: % is scaled to controls: 0 for no effect and ±100 for the full control effect; nearly all actives have a fitted effect of over 55% in size
In short: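 Steps: plate 2500 lymphoblastoid cells per well; incubate 5 hr at 37 C; add compound across a concentration series and incubate 24 hr at 37 C; add CellTiter-Glo and read luminescence after 30 min at room temperature; fit Hill curves for AC50.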

[21] = Cell Viability - LYMP2-019 (AID 973);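 also: 0% = DMSO alone and full effect = 92 µM tetraoctylammonium bromide; nearly all actives have a fitted effect of over 55% in size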
In short: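 Cells plated at 2500/well and allowed 5 hr at 37 C before compound addition. After 24 hr incubation, CellTiter-Glo reagent was added, plates sat 30 min at room temperature, and luminescence was recorded.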

[22] = Cell Viability - LYMP2-021 (AID 974)
In short: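 Concentration-response cytotoxicity in a human lymphoblastoid line: 24 hr treatment at 37 C in complete culture medium, tetraoctylammonium bromide as positive control, luminescent ATP quantitation as viability measure.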

[23] = Cell Viability - LYMP2-023 (AID 975)
In short: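 Concentration-dependent drop in intracellular ATP measures acute cytotoxicity in a human lymphoblastoid line treated for 24 hours in complete culture medium. AC50 values are taken from Hill-equation fits of qHTS data.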

Clc1cc(Cl)c(-c2cc(Cl)c(Cl)cc2Cl)cc1Cl
inactive: outcome [1] | caspase-3 activation [2] -3.51% [at 91.7 µM] | Potency [3] | Potency [4] | Potency [5] | Potency [6] | Potency [7] | outcome [8] | Potency [9] | Potency [10] | Potency [11] | Potency [12] | Potency [13] | Potency [14] | Potency [15] | Potency [16] | Potency [17] | Potency [18] | Potency [19] | Potency [20] | Potency [21] | Potency [22] | Potency [23]
